This note sets out measurements from the supplement of paper PMC7726561.

The target in this assay is HLA-C*04:01. The assay can be described thus: thermal melting temperature (Tm) of peptide-HLA complex; higher = more thermostable pHLA complex. How it is done:
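Endogenous HLA-C*04:01 ligands were detected in the thermostability assays of both the C1R-A*02:01 and C1R-B*07:02 lines. Lysates were heated 10 min at 37-73 °C and pHLA immunoprecipitated with W6/32. Peptides were quantified by DIA-MS and Tm was taken from a logistic sigmoid fit.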

For VLDDKLVFV, the thermal melting temperature (C1R-A*02:01) is 61.8 °C and the thermal melting temperature (C1R-B*07:02) amounted to 48.9 °C.
Sequence FFEVSPVSF registered a thermal melting temperature (C1R-A*02:01) of 49.9 °C and a thermal melting temperature (C1R-B*07:02) of 46.6 °C.
The like results for LWDSAVSHF were, in that order, 55.1 °C and 55.6 °C.
Regarding VIDEPVRL, the thermal melting temperature worked out at 50 °C (C1R-A*02:01) and 50.3 °C (C1R-B*07:02).
IFSEKPVFV had a thermal melting temperature (C1R-A*02:01) of 60 °C and a thermal melting temperature (C1R-B*07:02) of 57 °C.
For SFDDTNEKF, the thermal melting temperature came out at 49.8 °C (C1R-A*02:01) and 48.2 °C (C1R-B*07:02).
With FYDERIVVV, the thermal melting temperature worked out at 63.9 °C (C1R-A*02:01) and 62.3 °C (C1R-B*07:02).
As for VFDEAVRV, the thermal melting temperature is, setting by setting: (C1R-A*02:01) 52.4 °C; (C1R-B*07:02) 50.6 °C.
With VFDVLDGEEM, the thermal melting temperature runs as follows: (C1R-A*02:01) 53.4 °C; (C1R-B*07:02) 60.9 °C.
As to QFDNYGEEF, the thermal melting temperature reads like this: (C1R-A*02:01) 50.8 °C; (C1R-B*07:02) 55.5 °C.
In turn, VWDLFPEADKV displayed a thermal melting temperature (C1R-A*02:01) of 54.5 °C and a thermal melting temperature (C1R-B*07:02) of 52.4 °C.
Take HFDPEVYL: the thermal melting temperature came to 54.6 °C (C1R-A*02:01) and 53.2 °C (C1R-B*07:02).
With LFHPSNVEM, the thermal melting temperature came to 46 °C (C1R-A*02:01) and 46.4 °C (C1R-B*07:02).
The corresponding values for TYEGKPIFL are 52.9 °C and 51.5 °C.
For VFDEAIRAV, the thermal melting temperature was 61.2 °C (C1R-A*02:01) and 61.5 °C (C1R-B*07:02).
The corresponding values for IYDPNLAFL are 58.9 °C and 56 °C.
In the case of NPDDVFREF, the thermal melting temperature is, setting by setting: (C1R-A*02:01) 61.2 °C; (C1R-B*07:02) 62.7 °C.
The corresponding values for FWDDAVKEV are 46.6 °C and 48.3 °C.
Sequence FFDEVVKQM showed a thermal melting temperature (C1R-A*02:01) of 58.8 °C and a thermal melting temperature (C1R-B*07:02) of 60.5 °C.
FYDVQFKEL: the thermal melting temperature worked out at 53.1 °C (C1R-A*02:01) and 52.5 °C (C1R-B*07:02).
On to YFDPANGKF, for which the thermal melting temperature was found to be 57.6 °C (C1R-A*02:01) and 57.5 °C (C1R-B*07:02).
On to VTDPRVVDL, for which the thermal melting temperature reads like this: (C1R-A*02:01) 53.8 °C; (C1R-B*07:02) 52.7 °C.
As for AWDIAIATM, the thermal melting temperature stood at 50.9 °C (C1R-A*02:01) and 49.6 °C (C1R-B*07:02).
For IWDETPLYF, the thermal melting temperature stood at 50.8 °C (C1R-A*02:01) and 51.8 °C (C1R-B*07:02).
